Test results: PubChem BioAssay (EPA / NIEHS)
Activity calls are given as the source filed them. How the source made its calls: active means hit-call score of the fitted dose curve at least 0.9, where 1 is the maximum; inactive means score below 0.9.

How the values were obtained:
[1] = ATG_CRE_CIS: Attagene CIS-FACTORIAL HepG2 Assay for human cAMP Responsive Element (CRE) binding protein 3 (AID 2282926); conditions: HepG2 CRE cis-reporter, Attagene multiplexed mRNA; actives raise or lower the signal
Method in brief: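 Multiplexed transcription-unit reporters transfected into HepG2; 24 h dosing; RT-PCR/capillary electrophoresis fluorescence read-out; bidirectional fit vs DMSO.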

[2] = target: CCAAT/enhancer-binding protein beta (Homo sapiens) (UniProt P17676); test: ATG_C_EBP_CIS: Attagene CIS-FACTORIAL HepG2 Assay for human CCAAT/Enhancer Binding Protein (C/EBP) beta (AID 2282927); conditions: HepG2 Attagene cis-factorial transcription factor reporter; actives raise or lower the signal
Method in brief: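 Chemical-treated HepG2 cells (24 h) bearing cis-regulated reporter constructs were processed for total RNA, then reverse transcription, PCR amplification, fluorescent primer extension and fragment analysis; gain- and loss-of-signal were fitted against DMSO.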

[3] = ATG_CMV_CIS: Attagene CIS-FACTORIAL HepG2 Assay for human CMV (Internal Marker) (AID 2282928); conditions: HepG2 CMV promoter reporter, transcription factor profiling; actives raise or lower the signal;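 further: endpoint acts as a background internal control marker rather than a target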
Method in brief: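 HepG2 cells transiently transfected with multiple cis-regulated reporter units; 24 h compound exposure. Reporter mRNA quantified by RT-PCR, 6-FAM primer-extension labeling, HpaI digestion and capillary electrophoresis; bidirectional fitting against DMSO baseline.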

[4] = ATG_DR4_LXR_CIS: Attagene CIS-FACTORIAL HepG2 Assay for human Liver X Receptor (LXR), DR4 submotif (AID 2282929); conditions: HepG2 Attagene DR4 cis-reporter, mRNA transcription; actives raise or lower the signal
Method in brief: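 HepG2, transient MRTU transfection, cis-element (DR4) promoter; 24 h compound exposure; total RNA → oligo(dT) RT → PCR → 6-FAM primer extension → HpaI cut → CE. Gain/loss vs DMSO, bidirectional fit.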

[5] = ATG_AP_1_CIS: Attagene CIS-FACTORIAL HepG2 Assay for human Activator Protein 1 (AP-1) (AID 2282931); conditions: HepG2 Attagene cis-factorial AP-1 reporter mRNA; actives raise or lower the signal
Method in brief: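 Transient MRTU transfection of HepG2 → 24 h chemical treatment → RNA isolation, RT-PCR, 6-FAM labelling, HpaI digest → capillary electrophoresis. Fit: bidirectional, DMSO negative control.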

[6] = ATG_AP_2_CIS: Attagene CIS-FACTORIAL HepG2 Assay for human Activator Protein 2 (AP-2) (AID 2282932); conditions: HepG2 AP-2 cis-reporter, Attagene transcription factor profiling; actives raise or lower the signal
Method in brief: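 Bidirectional curve fitting against DMSO was applied to reporter mRNA signals from HepG2 cells 24 h after dosing. Cis-promoter reporter units, transiently transfected, were read by RT-PCR plus capillary electrophoresis.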

[7] = target: Transcription factor E2F1 (Homo sapiens) (UniProt Q01094); test: ATG_E2F_CIS: Attagene CIS-FACTORIAL HepG2 Assay for human E2F Transcription Factor 1 (AID 2282935); conditions: HepG2 Attagene cis-reporter, E2F reporter RNA transcripts; actives raise or lower the signal
Method in brief: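 Multiplexed cis-reporter assay: HepG2, transient transfection, 24 h dosing, mRNA quantitation by labeled RT-PCR and CE.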

[8] = ATG_E_Box_CIS: Attagene CIS-FACTORIAL HepG2 Assay for human Enhancer Box (E-box) (AID 2282936); conditions: HepG2 E-box cis-reporter transcription, actives raise or lower the signal
Method in brief: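 Multiplexed CIS reporter system in transiently transfected HepG2 cells measures native transcription factor activity. Reporter RNA after 24 h exposure is profiled by RT-PCR-capillary electrophoresis.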

[9] = ATG_M_61_CIS: Attagene CIS-FACTORIAL HepG2 Assay for M61 Transcription Factor (Internal Marker) (AID 2282937); conditions: HepG2 Attagene CIS-FACTORIAL M61 internal marker reporter; actives raise or lower the signal
Method in brief: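 Human liver HepG2, transient MRTU transfection (cis promoter elements), 24 h compound. Total RNA → oligo(dT) RT → PCR → FAM label → HpaI → CE. Internal background marker; bidirectional fitting, DMSO = baseline.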

[10] = ATG_EGR_CIS: Attagene CIS-FACTORIAL HepG2 Assay for human Early Growth Response 1 (EGR1) (AID 2282938); conditions: HepG2 Attagene CIS-FACTORIAL EGR reporter mRNA; actives raise or lower the signal
Method in brief: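 Transient transfection of human HepG2 with multiple cis-regulated reporter units, chemical exposure 24 h, total RNA isolated. Reverse transcription, PCR, fluorescent labelling and capillary electrophoresis quantify reporter transcripts; activity fitted bidirectionally against DMSO.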

[11] = ATG_M_19_CIS: Attagene CIS-FACTORIAL HepG2 Assay for M19 Transcription Factor (Internal Marker) (AID 2282939); conditions: HepG2 Attagene CIS-FACTORIAL M19 internal marker reporter; actives raise or lower the signal
Method in brief: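 Background-control endpoint from a multiplexed HepG2 reporter panel. Cells carrying cis-regulated reporter constructs are treated 24 h, then reporter transcripts are amplified, fluorescently labelled and sized by capillary electrophoresis. DMSO defines baseline.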

[12] = ATG_ERE_CIS: Attagene CIS-FACTORIAL HepG2 Assay for Estrogen Response Element (ERE) (AID 2282940); conditions: HepG2 ERE cis-reporter, Attagene RNA transcript; actives raise or lower the signal
Method in brief: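 Cells used were human hepatoma HepG2, transfected with multiple reporter transcription units under cis-regulatory promoters. Reporter mRNA, read 24 h post-dosing via fluorescent RT-PCR products on capillary electrophoresis, was fitted bidirectionally relative to DMSO.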

[13] = ATG_Ets_CIS: Attagene CIS-FACTORIAL HepG2 Assay for human Erythroblast Transformation Specific (ETS) (AID 2282941); conditions: HepG2 ETS cis-reporter transcription, actives raise or lower the signal
Method in brief: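 HepG2 cells transiently transfected with cis-promoter reporter transcription units were dosed for 24 h; reporter mRNA was measured by RT-PCR, 6-FAM primer extension, HpaI digestion and capillary electrophoresis, with bidirectional fitting against DMSO baseline.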

[14] = target: Hepatocyte nuclear factor 3-beta (Homo sapiens) (UniProt Q9Y261); test: ATG_FoxA2_CIS: Attagene CIS-FACTORIAL HepG2 Assay for human Forkhead box A2 (FOXA2) (AID 2282942); conditions: HepG2 cis-reporter transcription factor activity, 24 h; actives raise or lower the signal
Method in brief: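 Transient MRTU transfection of HepG2 liver cells; 24 h treatment; total RNA → oligo(dT) RT → PCR → FAM primer extension → HpaI cut → CE. Bidirectional fit vs DMSO.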

[15] = ATG_FoxO_CIS: Attagene CIS-FACTORIAL HepG2 Assay for human Forkhead box O (FoxO) (AID 2282943); conditions: HepG2 Attagene cis-reporter, FoxO element, mRNA; actives raise or lower the signal
Method in brief: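 24 h chemical exposure, HepG2 with transient cis-MRTU transfection. RNA extraction, oligo(dT) RT, reporter-specific PCR, primer-extension labelling, HpaI digestion, CE fragment analysis; bidirectional fit, DMSO baseline.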

[16] = ATG_BRE_CIS: Attagene CIS-FACTORIAL HepG2 Assay for human Bone Morphogenetic Protein (BMP) Response Element (BRE) (AID 2282933); conditions: HepG2 BMP response element reporter, Attagene transcription factor profiling; actives raise or lower the signal
Method in brief: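 Endogenous transcription factor activity at a BMP response element was monitored in transfected HepG2 cells 24 h after dosing. Fluorescent RT-PCR products were resolved by capillary electrophoresis, and activity was fitted in both directions versus DMSO.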

[17] = ATG_GATA_CIS: Attagene CIS-FACTORIAL HepG2 Assay for human GATA Binding Protein (AID 2282944); conditions: HepG2 GATA cis-element reporter, Attagene multiplex mRNA; actives raise or lower the signal
Method in brief: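 Endogenous transcription factor activity was captured through cis-promoter-driven reporters in transfected HepG2 cells. After 24 h exposure, reporter transcripts were quantified by RT-PCR with fluorescent capillary electrophoresis, and responses fitted both directions against DMSO.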

[18] = target: Aryl hydrocarbon receptor (Homo sapiens) (UniProt P35869); test: ATG_Ahr_CIS: Attagene CIS-FACTORIAL HepG2 Assay for human Aryl Hydrocarbon Receptor (Ahr) (AID 2282930); conditions: HepG2 AhR cis-factorial reporter transcription; actives raise or lower the signal
Method in brief: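 Following 24 h of chemical dosing, transfected HepG2 liver cells with cis-driven reporter units were lysed for RNA; reporter mRNA was quantified via RT-PCR and capillary electrophoresis, and responses fitted bidirectionally from DMSO.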

[19] = target: Retinoic acid receptor alpha (Homo sapiens) (UniProt P10276); test: ATG_DR5_RAR_CIS: Attagene CIS-FACTORIAL HepG2 Assay for human Retinoic Acid Receptor Alpha (RARE), DR5 submotif (AID 2282934); conditions: HepG2 Attagene cis-factorial RARE DR5 reporter, mRNA; actives raise or lower the signal
Method in brief: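 Transfected HepG2 reporter cells are exposed to chemicals for 24 h. Then RNA is extracted and the DR5 element reporter transcript is measured by RT-PCR and capillary electrophoresis, with bidirectional curve fitting relative to DMSO.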

Chain of Transcription factor E2F1 (Homo sapiens) (Q01094 whole entry, looked up): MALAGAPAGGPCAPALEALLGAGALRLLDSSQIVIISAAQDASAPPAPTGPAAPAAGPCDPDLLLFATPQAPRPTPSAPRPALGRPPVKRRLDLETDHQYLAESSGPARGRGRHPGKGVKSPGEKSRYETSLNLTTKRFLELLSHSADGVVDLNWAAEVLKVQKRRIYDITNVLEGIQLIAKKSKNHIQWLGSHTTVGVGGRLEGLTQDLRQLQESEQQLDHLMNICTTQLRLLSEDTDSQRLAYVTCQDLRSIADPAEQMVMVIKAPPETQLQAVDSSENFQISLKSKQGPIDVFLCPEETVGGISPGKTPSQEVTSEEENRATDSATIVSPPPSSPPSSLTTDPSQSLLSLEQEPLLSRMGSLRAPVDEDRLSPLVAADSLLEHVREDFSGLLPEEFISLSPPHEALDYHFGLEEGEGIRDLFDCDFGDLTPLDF
Chain of CCAAT/enhancer-binding protein beta (Homo sapiens) (P17676 whole entry, looked up, the tested form may be a part): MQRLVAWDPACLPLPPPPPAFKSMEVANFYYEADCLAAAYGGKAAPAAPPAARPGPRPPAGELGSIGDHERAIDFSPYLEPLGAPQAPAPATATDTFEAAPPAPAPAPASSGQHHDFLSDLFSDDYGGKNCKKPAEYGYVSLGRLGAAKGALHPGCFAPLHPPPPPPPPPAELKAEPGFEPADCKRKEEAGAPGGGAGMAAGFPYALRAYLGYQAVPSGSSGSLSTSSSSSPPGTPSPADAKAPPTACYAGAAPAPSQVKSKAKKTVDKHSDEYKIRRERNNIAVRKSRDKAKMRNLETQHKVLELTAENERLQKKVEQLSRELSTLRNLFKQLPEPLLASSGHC
Chain of Hepatocyte nuclear factor 3-beta (Homo sapiens) (Q9Y261 whole entry, looked up): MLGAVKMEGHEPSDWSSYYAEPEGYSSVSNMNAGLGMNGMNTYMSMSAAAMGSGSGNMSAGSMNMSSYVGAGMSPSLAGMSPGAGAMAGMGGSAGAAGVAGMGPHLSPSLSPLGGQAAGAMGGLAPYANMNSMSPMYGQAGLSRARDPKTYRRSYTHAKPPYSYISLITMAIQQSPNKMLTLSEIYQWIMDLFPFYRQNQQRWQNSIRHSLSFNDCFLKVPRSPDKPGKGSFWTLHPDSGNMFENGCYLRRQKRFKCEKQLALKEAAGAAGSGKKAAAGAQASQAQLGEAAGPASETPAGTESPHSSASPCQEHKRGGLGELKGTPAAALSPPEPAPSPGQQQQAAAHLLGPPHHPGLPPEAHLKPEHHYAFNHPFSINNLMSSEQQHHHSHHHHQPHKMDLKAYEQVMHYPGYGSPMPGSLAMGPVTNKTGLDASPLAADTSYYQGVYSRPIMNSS
Chain of Aryl hydrocarbon receptor (Homo sapiens) (P35869 whole entry, looked up): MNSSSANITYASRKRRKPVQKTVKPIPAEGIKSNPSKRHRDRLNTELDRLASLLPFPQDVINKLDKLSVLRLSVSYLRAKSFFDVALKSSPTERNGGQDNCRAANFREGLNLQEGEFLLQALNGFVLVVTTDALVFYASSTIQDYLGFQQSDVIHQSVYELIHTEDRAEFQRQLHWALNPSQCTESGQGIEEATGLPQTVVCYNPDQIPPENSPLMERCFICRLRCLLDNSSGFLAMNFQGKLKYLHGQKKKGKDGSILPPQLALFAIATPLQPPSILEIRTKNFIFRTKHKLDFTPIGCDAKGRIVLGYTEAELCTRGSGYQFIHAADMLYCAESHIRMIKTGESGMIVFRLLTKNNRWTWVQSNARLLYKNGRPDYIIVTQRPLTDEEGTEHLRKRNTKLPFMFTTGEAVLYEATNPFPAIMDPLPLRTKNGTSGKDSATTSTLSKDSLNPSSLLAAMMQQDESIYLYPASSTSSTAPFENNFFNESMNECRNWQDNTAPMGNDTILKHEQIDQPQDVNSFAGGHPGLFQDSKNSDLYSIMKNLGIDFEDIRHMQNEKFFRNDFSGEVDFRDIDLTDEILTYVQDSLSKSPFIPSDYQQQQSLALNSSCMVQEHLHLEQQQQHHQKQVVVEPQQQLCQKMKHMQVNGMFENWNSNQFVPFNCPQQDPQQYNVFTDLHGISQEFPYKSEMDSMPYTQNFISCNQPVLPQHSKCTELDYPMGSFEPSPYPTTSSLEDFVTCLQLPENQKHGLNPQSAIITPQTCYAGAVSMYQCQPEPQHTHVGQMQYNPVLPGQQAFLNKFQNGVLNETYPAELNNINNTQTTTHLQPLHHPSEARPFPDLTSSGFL
Chain of Retinoic acid receptor alpha (Homo sapiens) (P10276 whole entry, looked up): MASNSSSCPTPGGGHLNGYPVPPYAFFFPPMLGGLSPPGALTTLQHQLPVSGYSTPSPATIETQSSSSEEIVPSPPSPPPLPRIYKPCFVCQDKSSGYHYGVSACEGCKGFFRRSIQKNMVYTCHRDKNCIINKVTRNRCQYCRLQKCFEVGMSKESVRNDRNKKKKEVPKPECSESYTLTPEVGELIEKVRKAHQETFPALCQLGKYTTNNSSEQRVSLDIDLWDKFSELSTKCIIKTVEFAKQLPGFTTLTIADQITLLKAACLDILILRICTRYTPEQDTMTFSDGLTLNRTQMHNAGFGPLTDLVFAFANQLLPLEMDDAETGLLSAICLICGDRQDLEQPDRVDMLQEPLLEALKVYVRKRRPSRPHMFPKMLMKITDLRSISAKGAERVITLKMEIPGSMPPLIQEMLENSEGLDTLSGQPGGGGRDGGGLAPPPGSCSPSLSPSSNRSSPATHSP

For CC(=O)CC(=O)N(C)C, the outcome [1] was “inactive”, the outcome [2] was “inactive” and the outcome [3] was “inactive”. For the same molecule, the outcome [4] was “inactive”, the outcome [5] was “inactive” and the outcome [6] was “inactive”. The outcome [7] was “inactive”, the outcome [8] was “inactive” and the outcome [9] was “inactive”. The outcome [10] was “inactive”, the outcome [11] was “inactive” and the outcome [12] was “inactive”. For the same molecule, the outcome [13] was “inactive”, the outcome [14] was “inactive” and the outcome [15] was “inactive”.

With CC(C)COC(=O)c1ccccc1O the outcome [1] was “inactive”, the outcome [2] was “inactive” and the outcome [3] was “inactive”. For the same molecule, the outcome [4] was “inactive”, the outcome [6] was “inactive” and the outcome [16] was “inactive”. For the same molecule, the outcome [7] was “inactive”, the outcome [8] was “inactive” and the outcome [9] was “inactive”. The outcome [10] was “inactive”, the outcome [11] was “inactive” and the outcome [12] was “inactive”. The outcome [13] was “inactive”, the outcome [14] was “inactive” and the outcome [15] was “inactive”. The outcome [17] was “inactive”.

For CCC(C)(C)C1CCC(OC)CC1 (stereo not drawn), the outcome [1] was “inactive”, the outcome [2] was “inactive” and the outcome [3] was “inactive”. The outcome [18] was “inactive”, the outcome [5] was “inactive” and the outcome [6] was “inactive”. The outcome [16] was “inactive”, the outcome [7] was “inactive” and the outcome [9] was “inactive”. For the same molecule, the outcome [10] was “inactive”, the outcome [11] was “inactive” and the outcome [14] was “inactive”. The outcome [15] was “inactive” and the outcome [17] was “inactive”.

With Cc1cc(O)c(C)c(C)c1O the outcome [1] was “inactive”, the outcome [2] was “inactive” and the AC50 [3] was 18.5 µM (active). For the same molecule, the AC50 [18] was 17.8 µM (active), the outcome [5] was “inactive” and the outcome [6] was “inactive”. The AC50 [16] was 52.8 µM (active), the outcome [7] was “inactive” and the AC50 [8] was 37.6 µM (active). For the same molecule, the outcome [9] was “inactive”, the outcome [10] was “inactive” and the outcome [11] was “inactive”. For the same molecule, the outcome [13] was “inactive”, the outcome [14] was “inactive” and the outcome [15] was “inactive”. The outcome [17] was “inactive”.

With C=C(C)CCCC(C)CCO (stereo not drawn) the outcome [1] was “inactive”, the outcome [2] was “inactive” and the outcome [3] was “inactive”. For the same molecule, the outcome [18] was “inactive”, the outcome [6] was “inactive” and the outcome [16] was “inactive”. The outcome [19] was “inactive”, the outcome [7] was “inactive” and the outcome [9] was “inactive”. The outcome [10] was “inactive”, the outcome [11] was “inactive” and the outcome [12] was “inactive”. For the same molecule, the outcome [13] was “inactive”, the outcome [14] was “inactive” and the outcome [15] was “inactive”. For the same molecule, the outcome [17] was “inactive”.

In the case of CC(=O)C1=C(C)[C@@H]2C[C@@]3(C1)[C@H](C)CC[C@H]3C2(C)C, the AC50 [1] is reported as 76.3 µM (active), the outcome [2] is reported as “inactive” and the AC50 [3] is reported as 68.8 µM (active). For the same molecule, the AC50 [18] was 55.3 µM (active), the AC50 [5] was 76.9 µM (active) and the outcome [16] was “inactive”. For the same molecule, the AC50 [7] was 139 µM (active), the outcome [8] was “inactive” and the AC50 [9] was 75.3 µM (active). For the same molecule, the outcome [10] was “inactive”, the AC50 [11] was 100 µM (active) and the AC50 [12] was 68.1 µM (active). The outcome [13] was “inactive”, the outcome [14] was “inactive” and the outcome [15] was “inactive”. The outcome [17] was “inactive”.

For O=S1(=O)CC(Cl)(Cl)C(Cl)(Cl)C1, the outcome [1] was “inactive”, the outcome [2] was “inactive” and the AC50 [3] was 2.22 µM (active). The outcome [18] was “inactive”, the outcome [5] was “inactive” and the outcome [16] was “inactive”. For the same molecule, the outcome [7] was “inactive”, the AC50 [8] was 2.8 µM (active) and the outcome [9] was “inactive”. For the same molecule, the AC50 [10] was 6.17 µM (active), the outcome [11] was “inactive” and the outcome [12] was “inactive”. The outcome [13] was “inactive”, the outcome [14] was “inactive” and the outcome [15] was “inactive”. For the same molecule, the outcome [17] was “inactive”.

For CC(C)N1C(=O)c2ccccc2C1=O, the outcome [1] was “inactive”, the outcome [2] was “inactive” and the outcome [3] was “inactive”. For the same molecule, the outcome [18] was “inactive”, the outcome [5] was “inactive” and the outcome [6] was “inactive”. The outcome [16] was “inactive”, the outcome [7] was “inactive” and the outcome [8] was “inactive”. For the same molecule, the outcome [10] was “inactive”, the outcome [11] was “inactive” and the outcome [14] was “inactive”. For the same molecule, the outcome [15] was “inactive” and the outcome [17] was “inactive”.

For O=C(O)c1cc2ccccc2cc1O, the outcome [1] was “inactive”, the outcome [2] was “inactive” and the outcome [3] was “inactive”. For the same molecule, the AC50 [18] was 4.5 µM (active), the outcome [5] was “inactive” and the outcome [19] was “inactive”. For the same molecule, the outcome [7] was “inactive”, the outcome [8] was “inactive” and the outcome [9] was “inactive”. For the same molecule, the outcome [10] was “inactive”, the outcome [11] was “inactive” and the outcome [13] was “inactive”. For the same molecule, the outcome [14] was “inactive”, the outcome [15] was “inactive” and the outcome [17] was “inactive”.
